# High-throughput results deposited in PubChem by National Center for Advancing Translational Sciences (NCATS).
# Cycloheximide cs = counter-screen for Shiga toxin inhibitors: cycloheximide protein synthesis inhibition | cell reporter, cycloheximide protein synthesis inhibition counterscreen | max response, % | 12% of 300,000 active; in the data active means max response mostly above about 13%, no sharp cut-off; inactive means mostly below about 14%; further: read at 38.3 µM for the half of the compounds with a filed dose; 0% is about no effect
# Shiga inhibitor = Shiga toxin inhibition; 9.2% of 290,000 active; inhibition, % at 38.7 µM; Vero cells, Shiga toxin protein synthesis inhibition reporter; AID 2315; in the data active means inhibition mostly above about 28%, no sharp cut-off; inactive means mostly below about 43%; further: 0% is about no effect
# LASV entry inh = inhibitors of Lassa virus binding or cell entry; Lassa virus pseudotype entry inhibition, cell reporter; Potency, µM (titrated, usually from 37.9 µM), for the others: at the highest dose activity change, negative = inhibition, actives largely listed as inhibitors; 1.2% of 300,000 active; AID 540256; calls by dose curve; tested in HEK293 cells; further: potency means the concentration at half of the fitted maximal effect; on the % scale 0 is the no-effect control and ±100 the full control effect; nearly all actives have a fitted effect of over 50% in size
# AMA1-RON2 inh = disrupts binding of P. falciparum AMA1 to RON2. 0.2% of 360,000 active. AID 720542. Potency, µM (highest dose often 58.2 µM), inactives show at the top dose activity change, negative = inhibition, hits mostly inhibitors. AlphaScreen AMA1-biotinylated RON2 peptide binding; active means well fitted inhibition curve with a large enough effect; inconclusive means small, poorly fitted or top-dose-only effect; inactive means no such curve, though single readings can be large or run the other way;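 further: potency means the concentration at half of the fitted maximal effect; 0% = vehicle wells and -100% = peptide control; nearly all actives have a fitted effect of over 45% in size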
#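 AMA1 (3D7) with his tag at 25 nM final met compounds first, then biotinylated RON2 peptide at 25 nM; detection used donor plus acceptor beads, 10 µg/mL apiece, read by AlphaScreen after 30 min at room temperature.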
# MARV entry inh = Marburg virus entry inhibition; Marburg virus pseudotyped entry inhibition, cell reporter; Potency, µM (highest dose often 37.8 µM), without a hit: top-dose activity change, negative = inhibition, usual class: inhibitors; 1.8% of 300,000 active; calls by dose curve; tested in HEK293 cells; further: potency means the concentration at half of the fitted maximal effect; on the % scale 0 is the no-effect control and ±100 the full control effect
# The depositor's hits bear a star; ? = inconclusive; · = no result given; ! = not active in a repeat; [ ] = another dose, or the depositor's remark. Shown is part of a subset that was picked to be rich in hits.
SMILES,Cycloheximide cs,Shiga inhibitor,LASV entry inh,AMA1-RON2 inh,MARV entry inh
NC(=O)c1c(NC(=O)c2ccccc2)sc2c1CCC2,64*,78*,?,36%,-8%[46.1 µM]
CCOc1cc(/C=N\NC(=O)c2ccc(NC(=O)CC)cc2)ccc1OC(=O)c1ccccc1,1,4,23µM*,26%,?
CCCn1c(NC(=O)c2cccc(S(=O)(=O)N3CCCC3)c2)nc2ccccc21,-8,0,?,33%,6.5µM*
CC1CCN(CC(=O)c2ccccc2Cl)CC1,14,31*,16%,-19%,27%
COc1ccc(NC(C)=O)cc1NC(=O)CSc1nnc(-c2ccncc2)n1C,2,3,10%,14%,6%
C/C(CC(=O)Nc1cccc(Cl)c1Cl)=N\NC(=O)C(=O)N1CCCC1,8,21,0%,68%,3%
CC(C)c1ccc(NC(=O)CSC2=Nc3ccccc3C3=NC(CCC(=O)NCc4ccco4)C(=O)N23)cc1 (stereo not given),·,·,3%[46.1 µM],·,·
COc1ccccc1CNC(=O)CSc1nc(=O)[nH]c2c1CCC2,·,·,0%[46.1 µM],·,·
Cc1cccc(/C=N/NC(=O)Cc2cccs2)c1,33*,72*,11%[46.1 µM],9%,16%[46.1 µM]
CCOC(=O)N1CCN(Cc2nc(-c3cccs3)no2)CC1,30*,81*,·,-12%,·
Cc1cnc(NC(=O)CC2CCCC2)s1,49*,105*,?,0%,-1%[46.1 µM]
Cc1cc(C(=O)N/N=C/c2cn(C)nc2C)c2ccccc2n1,-4,-3,·,0%,·
CN(C)/C=C/C(=O)c1ccc(Oc2ccccc2)cc1,34*,83*,?,62%,?
CCCCC(=O)NC(c1cccs1)c1cc(Cl)c2cccnc2c1O (stereo not given),-3,-4,·,70%,·
CC(=O)c1nn(-c2ccc(Cl)cc2)cc1C(=O)c1ccccc1,·,·,-7%,3%,?
COc1cccc(C(=O)Nc2ccc3c(c2)CCCN3C(=O)c2cccs2)c1OC,26*,49*,?,-4%,·
Cc1ccc(-c2nnn3c2nc(NCc2ccc4c(c2)OCO4)c2ccccc23)cc1,·,·,6%[46.1 µM],·,1%[46.1 µM]
CC(=O)OC(C)(C)/C=C/C(=O)C(C)(O)C1[C@H](O)C[C@@]2(C)C3CC=C4C(CC[C@@H](O)C4(C)C)[C@]3(CO)C(=O)C[C@]12C (stereo not given in full),-6,-9,?,9%,0.25µM*
Cc1cc(N2CCN(C)CC2)nc2ccccc12,-1,4,4%[46.1 µM],4%,-1%[46.1 µM]
Cc1ccc(NC(=O)CSc2nccn2Cc2ccco2)cc1,78*,90*,12%,-10%,18%
O=C(CNc1cccc(Cl)c1)c1ccc(Br)cc1,12,8,·,-2%,·
CC1CCN(CC(=O)c2cccs2)CC1,13*,37*,17%,-9%,8%
Cc1csc(=NC(=O)c2ccccc2)n1Cc1ccco1,11,28,6%,-16%,-6%
C=CC[n+]1c(-c2ccc(OC)c(OC)c2)csc1NNC(=O)Nc1ccccc1,-2,-17,10µM*,-5%,?
Cc1ccc(C(=O)CC(=O)c2cc(Cl)ccc2O)cc1,35*,121*,-73%,54%,?
SMILES,Cycloheximide cs,Shiga inhibitor,LASV entry inh,AMA1-RON2 inh,MARV entry inh
COc1ccc(/C=N/NC(=O)CSCC(=O)Nc2ccccc2)cc1OC,-1,-22,41%[14.3 µM],-1%,2%
COc1ccc2nc(SCC(=O)Nc3cc(C)on3)c(C#N)cc2c1,-3,-3,?,5%,?
CC(=O)NC(c1cccc(F)c1)c1nc(-c2cccs2)cs1 (stereo not given),·,·,·,3%,·
COC(=O)c1ccc(COC(=O)CCC(=O)c2cccs2)cc1,62*,121*,?,1%,?
CCOC(=O)c1c(CN(C)C)oc2cc(CN(C)C)c(O)c(CSc3ccccc3)c12,8,-16,-10%,-17%,10µM*
COc1ccc(NC(=O)CSc2nccn2Cc2ccco2)c(OC)c1,25*,44*,?,3%,?
CC(C)c1nc(SCC(=O)Nc2cccc3ccccc23)n[nH]1,·,·,13%,2%,?
Cc1ccc(OC(=O)Nc2ccccc2)cc1,43*,65*,-1%[46.1 µM],6%,?
O=C(NCCCn1ccnc1)c1cc2c(ccc3ccccc32)o1,31*,68,7%,-1%,6%[46.1 µM]
CC(=O)Nc1ccc(S(=O)(=O)NCC(=O)OCC(=O)NC(=O)C2CCCCC2)cc1,21*,-13,?,-3%,19%
Cc1nc(C#N)c(N/N=C/c2cccc(Cl)c2)o1,36*,54*,?,97%,12%
Oc1ccccc1O,·,·,?,-17%,2.5µM*!
CCOC(=O)c1c(SCC(=O)Nc2nc3ccc(C)cc3s2)nc(=O)[nH]c1C,·,·,-1%[46.1 µM],·,·
O=C(Cc1cccs1)NCc1cccc(Cl)c1,41*,89*,·,5%,·
c1csc(-c2noc(COc3ccc4c(c3)CCCC4)n2)c1,41*,89*,?,65%,?
COc1ccc(/C=N/N=C2/SCC(=O)N2Cc2ccccc2)cc1,47*,86*,?,1%,?
Cn1c(SCc2nc(-c3ccc(Cl)cc3)no2)nnc1-c1ccccc1,-1,-7,19%,4%,6%
Cc1ccc(-c2nc3cccnc3s2)cc1NS(=O)(=O)c1cccs1,19*,38*,·,0%,·
O=C(Nc1ccccc1-c1ccccc1)c1ccc(=O)[nH]n1,46*,83*,10%,4%,-7%
COc1ccccc1C(=O)C1CCCN(C(=O)CCC(=O)c2ccccc2)C1 (stereo not given),12*,22,?,6%,-23%[46.1 µM]
Cc1ccc(-n2nc(C(=O)Nc3cccc(C#N)c3)c3c4ccccc4n(C)c3c2=O)cc1,·,·,4%[46.1 µM],·,26%[46.1 µM]
O=C(Cc1ccccc1)N/N=C/c1cc2c(cc1Cl)OCO2,35*,85*,-16%,-4%,-24%
COC(=O)C1=C[C@@H](C(=O)OC)[C@@H]2C3=C(C(=O)[C@@]2(CC(C)C)NC(=O)c2ccccc2)[C@H](C)n2c(=O)n(-c4ccccc4)c(=O)n2[C@@H]3C1,-5,0,·,·,·
CC(C)(C)OC(=O)NCCC(=O)N/N=C/c1ccc2ncccc2c1,-1,25,-17%,-12%,6%
O=C(N=C1c2ccccc2CN1c1ccc(F)cc1)c1ccc(Cl)nc1,24*,21,-8%,13%,3%
SMILES,Cycloheximide cs,Shiga inhibitor,LASV entry inh,AMA1-RON2 inh,MARV entry inh
NNC(=O)c1ccc(CSc2nc3ccccc3[nH]2)cc1,6,32,?,-4%,7%[46.1 µM]
CN1CCC(Oc2ccc(Sc3ccccc3)cc2)CC1,68*,63*,?,-18%,?
CCOc1ccc(NC(=O)CNC(=O)Cc2ccccc2)cc1,-3,2,?,-27%,0%
Cc1ccc(C(=O)CNc2ccccc2)cc1,34*,47*,2%,-9%,0%[46.1 µM]
O=C1/C(=C/c2ccc([N+](=O)[O-])cc2)CCC1C1CCCC1 (stereo not given),18*,31,?,30%,?
CN(C)S(=O)(=O)c1ccc(C(=O)Nc2nnc(SCC(=O)NCC3CCCO3)s2)cc1 (stereo not given),-4,-19,-18%,-4%,-1%
COc1ccc(/C=C2\N=C3CCCCCN3C2=O)cc1,41*,76*,?,10%,?
O=C(CSc1n[nH]c(=O)n1C1CC1)c1ccc(F)cc1,13*,18,·,-4%,·
